Source: PubChem
ROS inducer: inducers of reactive oxygen species in cancer cells. U2OS ROS induction, H2DCF-DA fluorescence. ROS induction (% of piperlongumine), % at 10 µM. actives 2% (n = 46,000). AID 624156; in the data active = ROS induction above about 79%, passing the limit was not always enough; inconclusive = no clear call, values can overlap the other calls;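 also: 0% = DMSO vehicle median and 100% = reference compound median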
NOMO-1 viab: STK33 inhibitor candidate reducing NOMO-1 cell viability; actives 7.5% (n = 37,000); AID 2330; inhibition, % (no concentration beside the values); NOMO-1 AML viability, CellTiter-Glo luminescence, 72 h; in the data active = inhibition above about 80%; inconclusive = no clear call, values can overlap the other calls
YB-1 expression: YB-1 expression inhibition; U2OS, qRT-PCR YB-1 vs CDIP delta delta Cp, 16 h; hits give high values; zero = DMSO, each unit about twofold; delta delta Cp (YB-1 minus CDIP) (test concentration not listed); actives 0.37% (n = 30,000); AID 434959;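 active = delta delta Cp rounded down to an integer at or above 3, about 3 SD of DMSO wells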;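 also: higher means less YB-1 transcript or more CDIP transcript relative to DMSO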
PD-1 reversal: activators reversing PD-1 mediated T-cell inhibition | 29,000 tested, under 10 active | primary human CD4 T cells, PD-L1 beads, CellTiter-Glo 96 h | activation, % (concentration not given with the values); call rule not given here;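 also: 0% = median vehicle wells and 100% = positive control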
MITF inhib: blocks MITF activity. TRPM1 promoter luciferase, luminescence, 24 h. inhibition, % (concentration not given with the values). actives 0.28% (n = 37,000); in the data active = inhibition above about 85%; inconclusive = no clear call, values can overlap the other calls; inactive = below about 68%;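 also: human melanocyte line stably carrying TRPM1 promoter luciferase reporter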
Active calls of the source: *; ? = inconclusive; nt = no result shown. The sample as a whole holds a higher share of hits than the screen did.

SMILES	ROS inducer	NOMO-1 viab	YB-1 expression	PD-1 reversal	MITF inhib
CCCCS(=O)(=O)/C=C/C1C2C=CC(C2)C1S(=O)(=O)CCCC (configuration not stated)	-2	nt	nt	nt	nt
O=C(COC(=O)c1c2c(nc3ccccc13)CCCC2)Nc1nc2ccccc2s1	14	nt	nt	nt	nt
Cc1ccc(S(=O)(=O)Nc2cccc3cccnc23)c([N+](=O)[O-])c1	-8	121*	nt	-15	52
C[C@@H]1CN([C@H](C)CO)C(=O)c2cccc(NC(=O)Nc3ccc(C(F)(F)F)cc3)c2O[C@@H]1CN(C)Cc1ccc2c(c1)OCO2	11	104*	0.0036	-4	1
C[C@@H]1CN([C@@H](C)CO)C(=O)Cc2cc(NC(=O)C3CC3)ccc2O[C@@H]1CN(C)Cc1ccc(C(=O)Nc2ccccc2N)cc1	-5	82*	-0.027	0	13
C[C@@H]1CCCCO[C@H](CN(C)Cc2ccc(C(F)(F)F)cc2)[C@@H](C)CN([C@H](C)CO)C(=O)c2cc(NC(=O)Nc3ccc(C(F)(F)F)cc3)ccc2O1	6	113*	0.099	-2	0
C[C@@H]1CCCCO[C@H](CN(C)C(=O)CCC(F)(F)F)[C@@H](C)CN([C@H](C)CO)C(=O)c2cc(N(C)C)ccc2O1	4	-10	9.9*	nt	-2
CSc1sc(/C(C)=N\O)c2c1/C(=N\O)CC(C)(C)C2	6	41	-0.65	-1	5
C[C@H](CO)N1C[C@H](C)[C@@H](CN(C)CC2CC2)Oc2c(NC(=O)CCCCCC(=O)Nc3ccccc3N)cccc2C1=O	48	121*	-0.25	-1	50
O=C1CC(c2cccs2)SC(N(c2ccccc2)c2ccccc2)=N1 (configuration not stated)	46	nt	nt	nt	nt
Cc1cc(C)c2c(c1)/C(=c1/sc3n(c1=O)CN(c1cccc(Br)c1)CN=3)C(=O)N2	-3	nt	nt	nt	nt
C[C@@H]1CN([C@H](C)CO)C(=O)c2cccc(NC(=O)c3ccc(-c4nccs4)cc3)c2O[C@@H]1CN(C)Cc1ccc(C(F)(F)F)cc1	23	14	0.28	-3	-1
COc1ccc(CN(C)C[C@H]2Oc3c(NC(=O)Nc4ccc(OC)cc4)cccc3C(=O)N([C@@H](C)CO)C[C@H]2C)cc1	-10	14	-0.078	0	-15
CN(C)CCCN1C(=O)C2C3C=CC(C3)C2C1=O (configuration not stated)	-13	nt	nt	nt	nt
C[C@H](CO)N1C[C@H](C)[C@H](CN(C)C)Oc2c(NC(=O)CCCCCC(=O)Nc3ccccc3N)cccc2C1=O	-12	19	-0.29	1	-21
C[C@@H]1O[C@@H](O[C@@H]2[C@@H](O)[C@H](O[C@@H]3[C@@H](O)[C@H](C)O[C@@H](O[C@H]4[C@H](O[C@H]5CC[C@@]6(C)C(CC[C@]7(C)C6CC=C6[C@@H]8CC(C)(C)CC[C@]8(C(=O)O)CC[C@]67C)[C@]5(C)CO)OC[C@H](O)[C@@H]4O)[C@@H]3O)O[C@H](CO)[C@H]2O[C@@H]2O[C@H](CO)[C@@H](O[C@@H]3OC[C@@H](O)[C@H](O)[C@H]3O)[C@H](O)[C@H]2O)[C@H](O)[C@H](O)[C@H]1O (some centres not stated)	-27	114*	1.5	-6	-4
C[C@@H]1CN([C@H](C)CO)C(=O)Cc2cc(NS(=O)(=O)c3ccc(Cl)cc3)ccc2O[C@H]1CN(C)Cc1ccc(Cl)c(Cl)c1	12	105*	0.15	-1	18
C[C@H]1CN([C@@H](C)CO)C(=O)c2cccc(NS(=O)(=O)c3ccc(F)cc3)c2O[C@H]1CN(C)CC1CC1	-3	16	-0.11	0	-3
CC1OC(OC2C(O)C(CO)OC(O[C@H]3CC[C@@]4(C)C(CC[C@]5(C)C4CC=C4C6CC(C)(C)CC[C@]6(C(=O)OC6OCC(OC7OCC(O)C(O)C7O)C(O)C6O)CC[C@]45C)C3(C)C)C2O)C(O)C(OC2OCC(O)(CO)C2O)C1O (some centres not stated)	-19	122*	-0.087	-14	-9
O=c1ccc2cc(S(=O)(=O)NCCN3CCN(c4cccc(Cl)c4)CC3)ccc2[nH]1	11	nt	nt	nt	nt
C[C@H](CO)N1C[C@H](C)[C@H](CN(C)S(=O)(=O)c2ccc(Cl)cc2)Oc2ccc(NC(=O)Nc3ccc4c(c3)OCO4)cc2CC1=O	43	126*	-0.047	-2	27
COc1ccc(S(=O)(=O)Nc2ccc3c(c2)C(=O)N([C@@H](C)CO)C[C@@H](C)[C@@H](CN(C)Cc2ccc(C(=O)Nc4ccccc4N)cc2)O3)cc1	20	110*	-0.74	0	17
Clc1ccc(C2=NN=C(N3CCCC3)SC2)cc1	5	99*	-0.4	-5	81
NC(=O)CSc1ncn(-c2ccccc2)n1	-10	-1	nt	1	0
C[C@@H]1CN([C@@H](C)CO)C(=O)c2cc(NS(=O)(=O)c3cccs3)ccc2O[C@H]1CN(C)Cc1ccc(C(=O)Nc2ccccc2N)cc1	-10	29	0.043	-1	-12
SMILES	ROS inducer	NOMO-1 viab	YB-1 expression	PD-1 reversal	MITF inhib
C[C@@H]1CN([C@H](C)CO)C(=O)c2cc(NC(=O)Nc3ccc(C(F)(F)F)cc3)ccc2O[C@@H]1CN(C)C(=O)Nc1ccc2c(c1)OCO2	-1	95*	-0.32	-1	35
C[C@@H]1CN([C@H](C)CO)C(=O)c2cccc(NC(=O)Nc3ccccc3)c2O[C@@H]1CN(C)Cc1ccc(Oc2ccccc2)cc1	13	32	-0.29	0	2
COc1ccc(C(=O)NCc2c(-c3ccccc3)noc2C)cc1	2	nt	nt	nt	nt
COc1ccc(-c2noc(CSc3nnc(-c4ccccc4)n3C)n2)cc1	125*	-5	nt	0	-9
N#CC(C#N)=C(NC12CC3CC(CC(C3)C1)C2)C(F)(F)F	-16	nt	nt	nt	nt
NC(=O)CSc1nc(-c2ccccc2)nc2sc3c(c12)CCCC3	nt	18	nt	nt	-37
O[C@H]1C=C2CCN3Cc4cc5c(cc4C(C23)[C@@H]1O)OCO5 (some centres not stated)	7	110*	nt	nt	63
O=C(CC1(O)C(=O)N(Cc2ccccc2)c2ccc(Br)cc21)c1ccco1 (configuration not stated)	-8	114*	nt	-9	8
C[C@@H]1CN([C@@H](C)CO)C(=O)c2cccc(NC(=O)CCCCCC(=O)Nc3ccccc3N)c2O[C@@H]1CN(C)S(=O)(=O)c1ccccc1	15	104*	-0.31	-4	27
COC(=O)CCCCCCC(=O)N/N=C/c1nc[nH]c1C	20	nt	0.15	nt	nt
C[C@@H]1CN([C@@H](C)CO)C(=O)c2cc(NC(=O)Nc3ccc(F)cc3)ccc2O[C@H]1CN(C)Cc1ccc(Cl)c(Cl)c1	11	125*	-0.28	0	41
COc1ccc(NC(=O)N(C)C[C@@H]2Oc3c(NC(=O)CCCCCC(=O)Nc4ccccc4N)cccc3C(=O)N([C@H](C)CO)C[C@H]2C)cc1	-12	15	-0.057	1	-4
COc1ccc(Cn2cc(-c3ccccc3)nn2)cc1	0	nt	nt	nt	nt
COc1ccc(-c2cnnn2-c2ccc(NC(=O)c3ccccc3C(F)(F)F)cc2)cc1OC	35	nt	nt	nt	nt
Cc1noc(C)c1S(=O)(=O)N(C)C[C@H]1Oc2ccc(NC(=O)Nc3ccc(C(F)(F)F)cc3)cc2CC(=O)N([C@@H](C)CO)C[C@H]1C	13	92*	-0.13	-1	36
Cc1noc(C)c1NC(=O)Nc1ccc2c(c1)CC(=O)N([C@H](C)CO)C[C@@H](C)[C@H](CN(C)S(C)(=O)=O)O2	33	-32	0.52	0	4
COc1ccc(CN(C)C[C@@H]2Oc3c(NC(=O)Nc4ccc(F)cc4)cccc3C(=O)N([C@@H](C)CO)C[C@H]2C)cc1	14	110*	-0.34	-5	18
O=C(C/C(=C1/CCc2ccccc2C1=O)c1ccccc1)c1ccccc1	12	115*	-0.68	-1	50
O=C(CSc1nc2ccccc2c(=O)n1C1CC1)c1ccc(Cl)cc1	1	nt	nt	nt	nt
